In PubChem BioAssay (NCI) one finds growth inhibition data, which are given here for 21 compounds.

Test [1] can be described thus: NCI Yeast Anticancer Drug Screen. Data for the rad50 strain (AID 155).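 Also: 0% = growth of vehicle-only cultures of the same strain.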 As to conditions: S. cerevisiae rad50 strain growth inhibition; at 50.0 µM; stronger effect = higher value. In a few lines:
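Compounds were tested on a yeast strain with an engineered DNA damage repair alteration; the reported value is growth inhibition normalised to vehicle treatment.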

The nature of test [2]: NCI Yeast Anticancer Drug Screen. Data for the mec2-1 strain (AID 157). As to conditions: S. cerevisiae mec2-1 strain, at 50.0 µM, stronger effect = higher value. In a few lines:
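Yeast mec2-1 mutant treated with compound. Readout: growth inhibition vs vehicle controls.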

Test [3] can be described thus: NCI Yeast Anticancer Drug Screen. Data for the sgs1 mgt1 strain (AID 161).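 Also: 0% = growth of cultures given vehicle only.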 As to conditions: S. cerevisiae sgs1 mgt1 strain, at 50.0 µM, stronger effect = higher value. In outline: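 Genetically altered yeast, compound exposure, growth inhibition relative to vehicle.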
Test [4] can be described thus: NCI Yeast Anticancer Drug Screen. Data for the cln2 rad14 strain (AID 165).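 Also: 0% = growth equal to vehicle treated cultures.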 The settings on record: S. cerevisiae cln2 rad14 strain, at 50.0 µM, stronger effect = higher value. In a few lines:
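cln2 rad14 yeast strain; compound exposure; growth inhibition read vs vehicle controls.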

A short description of test [5]: NCI Yeast Anticancer Drug Screen. Data for the bub3 strain (AID 167). As to conditions: S. cerevisiae bub3 mutant strain, at 50.0 µM, stronger effect = higher value. In outline: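 Growth of a checkpoint-deficient yeast mutant is measured after compound exposure. Values represent inhibition relative to vehicle.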
A short description of test [6]: NCI Yeast Anticancer Drug Screen. Data for the mlh1 rad18 strain (AID 175). The settings on record: S. cerevisiae mlh1 rad18 strain growth inhibition; at 50.0 µM; stronger effect = higher value. In outline: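 Yeast w/ defined DNA-repair lesions; compound exposure; growth vs vehicle controls → % inhibition.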

The panel holds about 79,000 compounds, 15% with a hit somewhere; the sample as a whole holds those more often. Values without a mark were called inactive. Calls of active or inactive are those of the source. Rule as the data show it: active = growth inhibition above about 70%; inactive = the rest.

`CCCCCCC(=O)/C=C/c1ccccc1Cl`: the growth inhibition in test [1] was -12.2%; in test [2], -29.6%; in test [3], -1.35%; in test [4], 10.3%; in test [5], 15.1%; in test [6], 10.1%.

For the compound `CC1(C#N)N(C(=O)c2ccccc2)c2ccccc2N1C(=O)c1ccccc1`, the growth inhibition in test [1] was 18.6%; in test [2], 50.2%; in test [3], 46.2%; in test [4], 27.2%; in test [5], 36%; in test [6], 24.9%.

`COc1cc([N+](=O)[O-])c2ncccc2c1OC`: the growth inhibition in test [1] is 5.55%; in test [2], -11.1%; in test [3] it was -22.1%; in test [4], -20.2%; in test [5] it was 0.45%; in test [6], 68.2%.

For `COC1CCC(OC)(C(=O)NN)O1` (stereo unspecified), the growth inhibition in test [1] is -22.9%; in test [2], -53.1%; in test [3], -9.45%; in test [4], 4.3%; in test [5], -57.2%; in test [6], -0.6%.

Consider `CC(=O)c1cc2cc(Br)ccc2oc1=O`, for which the growth inhibition in test [1] was 13.5%; in test [2], 18%; in test [3], 16.2%; in test [4], 24.9%; in test [5], 14.4%; in test [6] it was 23.6%.

Take `CCC/C(=N/NC(=O)C1CCCO1)c1ccccc1` (stereo unspecified): the growth inhibition is -1.8% in test [1]; 18.4% in test [2]; 16.6% in test [3]; -4.2% in test [4]; 7.5% in test [5]; 26% in test [6].

Turning to `CC(C)(C(=O)Cc1ccccc1)c1ccccc1`, the growth inhibition in test [1] was -29.5%; in test [2], -21.4%; in test [3] it was -10.2%; in test [4], 31.1%; in test [5], 0.2%; in test [6] it was -11.3%.

Turning to `C[N+]([O-])(Cc1ccccc1)c1ccccc1` (stereo unspecified), the growth inhibition is -3.6% in test [1]; -16.3% in test [2]; -15.2% in test [3]; -20.9% in test [4]; -26.8% in test [5]; 1.75% in test [6].

Turning to `O=C(/C=C(/CC(=O)c1ccccc1)C(=O)c1ccccc1)c1ccccc1`, the growth inhibition is -13.1% in test [1]; -22.9% in test [2]; -11.2% in test [3]; -22.1% in test [4]; -10.5% in test [5]; -30.8% in test [6].

With `COc1ccccc1N=Nc1c(-c2cccs2)nn(C(=S)SC)c1C(F)(F)F`, the growth inhibition in test [1] was -3.5%; in test [2] it was 10.2%; in test [3], -21.6%; in test [4] it was -3.9%; in test [5] it was 18.7%; in test [6], 30.8%.

`CN(C)CCNc1ccc(CO)c2sc3ccc(O)cc3c(=O)c12`: the growth inhibition in test [1] was 11.4%; in test [2], -3.65%; in test [3] it was 12.1%; in test [4], -32%; in test [5], 12.2%; in test [6] it was -9.25%.

Consider `c1ccc(-c2nc3c(N4CCOCC4)ncnc3o2)cc1`, for which the growth inhibition is -3.25% in test [1]; -4.65% in test [2]; 7.95% in test [3]; -2.55% in test [4]; -4.8% in test [5]; 2.75% in test [6].

As for `CCCC(=O)OC1C=C2N3C(=O)C4CC56C(=CC(OC(C)=O)C7OC75)N4C(=O)C3CC26C2OC12` (stereo unspecified), the growth inhibition in test [1] was 83.3% (active); in test [2], 84.2% (active); in test [3] it was 89.7% (active); in test [4], 78.8% (active); in test [5], 76.3% (active); in test [6], 85.2% (active).

`CN(C)CC1CN(C)CC(CN(C)C)C1(O)C(C(=O)N(C)C)c1ccccc1` (stereo unspecified): the growth inhibition was 75.2% (active) in test [1]; 50% in test [2]; 65.2% in test [3]; 36.4% in test [4]; 49.7% in test [5]; 62.2% in test [6].

As to `CC(=C\C=N\N(C)c1ccccc1)/C=C1\Cc2ccccc2C1=O`, the growth inhibition in test [1] was -8.7%; in test [2] it was 2.2%; in test [3], -19.1%; in test [4], 14%; in test [5], -2.8%; in test [6], -9.65%.

Take `O=C1c2ccccc2C(=O)N1CCc1ccccc1`: the growth inhibition is -12.1% in test [1]; 7% in test [2]; -6.9% in test [3]; -36% in test [4]; 16.6% in test [5]; 14.1% in test [6].

For the compound `CCOC1C=CCCC1` (stereo unspecified), the growth inhibition in test [1] was -1.75%; in test [2], 23.6%; in test [3], -6.35%; in test [4] it was 9.4%; in test [5] it was 14.8%; in test [6], -14%.

For `N#Cc1c(O)c(-c2ccccc2)c(=O)n2c1[nH]c1ccccc12`, the growth inhibition in test [1] was -11.7%; in test [2] it was -9.9%; in test [3], -13.6%; in test [4] it was 14.9%; in test [5], 2.6%; in test [6], -12.3%.

Turning to `CCCOc1cc2c(cc1C(C)c1ccc(OC)cc1)OCO2` (stereo unspecified), the growth inhibition in test [1] was 9.8%; in test [2], -4.35%; in test [3], 15.8%; in test [4] it was -1.9%; in test [5], -14.4%; in test [6], -53%.

Consider `O=C(Cl)C(c1ccccc1)N1C(=O)c2ccccc2C1=O` (stereo unspecified), for which the growth inhibition in test [1] is 7.15%; in test [2], 2.15%; in test [3], 0%; in test [4], -38.5%; in test [5], -4%; in test [6], 0.95%.

For the compound `O=C(CCC(=O)Nc1cc(Cl)ccc1Cl)CC(=O)c1ccc([N+](=O)[O-])cc1`, the growth inhibition was 10.1% in test [1]; 28.9% in test [2]; 4.35% in test [3]; 13.8% in test [4]; -2% in test [5]; 40.4% in test [6].
